tested on: Plasmodium falciparum; test: GSK_TCMDC: Inhibition of Plasmodium falciparum Dd2 in whole red blood cells, using parasite LDH activity as an index of growth. Test compounds present at 2uM; type: functional

Row | SMILES | Inhibition
1 | CC(=O)Nc1cc(C(=O)Nc2cccc(-c3cccc(-c4nc5cccc(C)c5[nH]4)c3)c2)ccc1C | 62%
2 | CCOC(=O)N/N=C/[C@H](CCc1ccccc1)NC(=O)[C@H](CC(C)C)NC(=O)c1cc2cccc(OC)c2o1 | 58%
3 | CC(=O)Nc1cccc(C(=O)Nc2cccc(-c3ccc(-c4nc5cc(F)ccc5[nH]4)cc3)c2)c1 | 9%
4 | CCN(CCO)CCCC(C)Nc1ccnc2cc(Cl)ccc12.O=S(=O)(O)O (stereo not given) [HYDROXYCHLOROQUINE SULFATE] | 0%
5 | CNC(=O)c1cc(Nc2nnc(-c3ccc(C)c(S(=O)(=O)NC4CCCCC4)c3)c3ccccc23)ccc1OC | 61%
6 | COCCNCc1cccc(C#Cc2cc3ncnc(Nc4ccc(OCc5cccc(F)c5)c(Cl)c4)c3s2)n1 | 52%
7 | CC(C(=O)OCCOCn1cnc2c(=O)[nH]c(N)nc21)N(C)C(=O)OC(C)(C)C (stereo not given) | 0%
8 | O=C(O)C(F)(F)F.O=S(=O)(NCCN1CCCC1)c1ccc(-c2ccc(CNCc3ccc(F)cc3)cc2)cc1F | 21%
9 | Cc1cc(CN2CCC(N3CC(c4ccccc4)(c4ccccc4)OC3=O)C2)ccc1O (stereo not given) | 68%
10 | CN(C)CCC(O)C=C(c1ccc(Cl)cc1)c1ccc(Cl)cc1 (stereo not given) | 85%
11 | CO/C(=C\C=C\c1cc2cc(Cl)c(Cl)cc2[nH]1)C(=O)NCCCN1CCN(c2ccncc2)CC1 | 96%
12 | Cl.c1ccc(COc2ccc(Nc3ncnc4cnc(-c5ccc(CN6CCCCC6)o5)cc34)cc2)cc1 | 13%
13 | CCOC(=O)c1cncc(/C=C/c2cc(C)cnc2N)c1 | 3%
14 | CC(C)CCNc1nc2ccccc2nc1Nc1cccc(C(F)(F)F)c1 | 99%
15 | CC(C)COc1ccc(Cl)cc1Cc1ccc(-c2nc3cc(CCN4CCCC4)ccc3[nH]2)o1.Cl | 94%
16 | CC(=O)Nc1ccc(C(=O)NC2CCN(c3ccnc4cc(Cl)ccc34)CC2)cc1.O=C(O)C(F)(F)F | 99%
17 | COc1ccc(Nc2cc(C)nc(NCc3ccc4c(c3)OCO4)n2)cc1 | 78%
18 | CC(C)(C)C1CC(=O)CC2C(=O)N(C3CCCCC3)C(=O)C21 (stereo not given) | 27%
19 | CCc1ccc(NC(=O)c2ccc(CN3CCCN(Cc4cccc(O)c4)CC3)cc2)cc1.O=C(O)C(F)(F)F | 55%
20 | O=C(Nc1ccsc1)Nc1cccc(-c2cccc(-c3nc4ccccc4[nH]3)c2)c1 | 55%

Row | SMILES | Inhibition
21 | Nc1nc(N)c2c(Cc3ccc(Br)cc3)cccc2n1 | 20%
22 | CN1CCCC1CCNCc1cccc(-c2cnc(N(C)C3CCCCC3)nc2)c1 (stereo not given) | 95%
23 | CCCCN(Cc1cc(Cl)c(OCC)c(OC)c1)c1ccc(C(O)(C(F)(F)F)C(F)(F)F)cc1.O=C(O)C(F)(F)F | 97%
24 | COc1ccc2nccc([C@@H](O)CN3CCC(NCc4cc5c(Cl)cccc5[nH]4)CC3)c2c1.O=C(O)C(=O)O | 74%
25 | Cc1cccc2nc(-c3ccc(-c4cccc(NC(=O)Nc5ccc(F)c(F)c5F)c4)cc3)[nH]c12 | 89%
26 | Cc1ccc(CON2C(N)=NC(N)=NC2(C)C)c(Cl)c1.Cc1ccc(CON2C(N)=NC(N)=NC2(C)C)cc1Cl | 96%
27 | COc1ccc(CC2(c3ccc(F)cc3)N=C(N)N(CCCc3cccnc3)C2=O)cc1.O=C(O)C(F)(F)F (stereo not given) | 97%
28 | Cc1cc(N[C@@H](Cc2ccccc2)C(=O)NC2CCCC2)nc(NCc2ccccc2C)n1.O=C(O)C(F)(F)F | 20%
29 | CC(=O)Nc1cccc(-c2cnc(N)c3cc(-c4ccc5c(c4)OCO5)ccc23)c1 | 93%
30 | Cc1cc(N[C@@H](Cc2ccccc2)C(=O)NCCOc2ccccc2)nc(NCCc2ccccn2)n1.O=C(O)C(F)(F)F | 42%
31 | N#Cc1ccc(N2CCN(C(=O)c3cccc(-c4noc(C(F)(F)F)n4)c3)CC2)nc1 | 58%
32 | C/C=C/COc1ccc2ccccc2c1CNCCCCCCCCNCc1c(OC/C=C/C)ccc2ccccc12.CS(=O)(=O)O.O | 86%
33 | COc1ccc(Cn2c(Nc3cccc(C(F)(F)F)c3)nc3cc(C(=O)NCCCN(C)C)ccc32)cc1Cl | 3%
34 | COc1ccc(O)c(C(=O)c2cc(C(=O)NC3CCCCC3)c(=O)n(C3CCCCC3)c2)c1 | 62%
35 | CON(C)C(=O)[C@@H](CCCCNC(=O)OCc1ccccc1)NC(=O)OC(C)(C)C | 0%
36 | CC1CCCN(Cc2c(O)ccc3c(O)c(-c4nc5ccccc5s4)c(=N)oc23)C1 (stereo not given) | 99%
37 | O=C(NCCc1ccccc1)N(Cc1cccc(-c2ccc(CNC3CCCC3)cc2)c1)C1CCN(Cc2ccccc2)CC1.O=C(O)C(F)(F)F | 84%
38 | CSc1ccc(CN2CCC(CNC(=O)c3cc(-c4ccccc4F)cs3)C2)cc1.O=C(O)C(F)(F)F (stereo not given) | 13%
39 | O=C(NCc1cccs1)[C@H](Cc1ccccc1)Nc1ccnc(NCCc2ccc(F)cc2)n1.O=C(O)C(F)(F)F | 52%
40 | COc1ccc2ccc(F)c(CCN3CCC(NCc4cc5c(cn4)OCCO5)CC3)c2n1.Cl | 36%

From ChEMBL document CHEMBL1157539, “Thousands of chemical starting points for antimalarial lead identification” (Nature, 2010)
